From PubChem
TROY signal inh = blocks TROY-dependent signaling in reporter cells. AID 1347056. 0.98% of 360,000 active. Q293 LMP1-TROYcd NF-kB luciferase reporter, 4 h. inhibition, % at 10 µM;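 active means compounds whose plate-normalised and pattern-corrected inhibition of the luciferase reporter signal at the single screening dose is 50% or more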
HSP90 inh = HSP90 refolding inhibition in rabbit reticulocyte lysate; luciferase refolding luminescence, 3 h; inhibition, % at 5.6 µM; 0.91% of 290,000 active;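 active means inhibition above the screen-wide mean plus 3 SD, computed separately per campaign, cut at about 16% in these data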;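 further: 0% = DMSO wells and 100% = 60 µM geldanamycin wells; inhibitors lower the luminescence because luciferase stays unfolded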
TWEAK-Fn14 inh = blocks TWEAK-Fn14 interaction in a reporter cell assay. TWEAK-stimulated Fn14 reporter cells, luciferase luminescence, 8 h. inhibition, % at 10 µM. 2% of 360,000 active. AID 1159606; in the data active means inhibition above about 50%
LGR2 antag = Drosophila LGR2 receptor signaling inhibition. HEK293 LGR2, CRE-luciferase, bursicon-stimulated, 4 h. AID 720647. 0.35% of 380,000 active. inhibition, % at 9.99 µM;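 active means drop in luminescence signal, shown as inhibition above about 50% in the replicate tests, limit read from the data, passing the limit was not always enough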;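 further: agonist challenge used bursicon conditioned medium at about half maximal strength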
* hit, by the source's call; / = no result given. This is a sample that favours compounds with a hit; in the whole collection about 2.2% have one here.

SMILES	TROY signal inh	HSP90 inh	TWEAK-Fn14 inh	LGR2 antag
O=C(NCc1ccncc1)c1cccc(S(=O)(=O)NCc2ccccc2)c1	-9	-4	8	-2
CCCC#Cc1ccc([C@@H]2[C@H](CO)N3C(=O)CN(C(=O)Nc4cccc(F)c4)C[C@@H]23)cc1	/	/	/	17
COc1ccc(OC)c(CC(=O)Nc2ccc3c(c2)CCC3)c1	8	-1	-1	18
COc1ccc(C#Cc2cnc3c(c2)C(=O)N([C@H](C)CO)C[C@@H](C)[C@@H](CN(C)C(C)=O)O3)cc1	/	/	/	-26
CCC(=O)Nc1ccc2c(c1)C(=O)N(C)[C@H]1CC[C@@H](CC(=O)NCCc3ccncc3)O[C@@H]1CO2	/	/	/	-7
COC(=O)N1C(=O)[C@@](c2ccc(OC)cc2)(C(C)C)N1C(=O)OC	16	-2	57*	28
COC(=O)c1c[nH]c2c1-c1cc(C(=O)OCc3ccccc3)n(S(=O)(=O)c3ccc(C)cc3)c1C(=O)C2=O	57*	/	99*	9
C[C@H](CO)N1C[C@H](C)[C@@H](CN(C)C(=O)C2CCC2)Oc2cc(-c3cccnc3)ccc2S1(=O)=O	/	/	/	1
C[C@@H]1CN([C@@H](C)CO)C(=O)Cc2cc(N(C)C)ccc2O[C@H]1CN(C)S(=O)(=O)c1ccc(F)cc1	/	/	/	-14
COc1ccc(/C=N/NC(=O)c2nc(-c3ccccc3)cc(-c3ccccc3)n2)cc1	-22	-1	30	/
O=C(N/N=C(\CC(=O)c1cccs1)C(F)(F)F)c1ccncc1	3	2	-12	14
CCNC(=O)C[C@H]1CC[C@@H]2[C@@H](COc3ccc(NC(=O)Nc4ccccc4OC)cc3C(=O)N2C)O1	/	/	/	1
COc1cc(C(=O)Nc2ccc(C(=O)O)cc2)ccc1OC(C)=O	13	4	15	-37
CC(=O)OCC(=O)Nc1ccc(Cl)cc1Cl	/	3	54*	11
CC(C)CC1NC(=O)N(Cc2nc3ccccc3s2)C1=O (stereo not drawn)	0	1	72*	-37
CC(C)CC#Cc1cnc2c(c1)C(=O)N([C@H](C)CO)C[C@H](C)[C@H](CN(C)C(=O)CN1CCOCC1)O2	/	/	/	2
Cc1ccc(S(=O)(=O)N2CCCC2C(=O)NC2CCCCC2)cc1 (stereo not drawn)	3	-2	-7	/
CC(C)Oc1ccc(C(=O)Nc2ccc(Cl)c(S(=O)(=O)Nc3ccc(Cl)cc3)c2)cc1	55*	-4	90*	23
COc1ccc(NC(=O)Nc2ccc3c(c2)C(=O)N([C@@H](C)CO)C[C@H](C)[C@@H](CN(C)C(=O)CCC(F)(F)F)OCCCC[C@H](C)O3)cc1	/	/	/	20
N#CNC(=Nc1cccc(F)c1)SCc1ccccc1F	59*	-3	0	1
C[C@@H]1CN([C@@H](C)CO)C(=O)Cc2cc(NC(=O)c3ccncc3)ccc2O[C@@H]1CN(C)Cc1ccc(C(=O)O)cc1	/	/	/	0
Cc1ccnc(Nc2nc(-c3sc(C)nc3C)cs2)c1	37	/	84*	78*
COc1ccc(NC(=O)N(C)C[C@@H]2Oc3ccc(NC(=O)Nc4ccc(C(F)(F)F)cc4)cc3CC(=O)N([C@@H](C)CO)C[C@H]2C)cc1	/	/	/	17
O=C(NC12CC3CC(CC(C3)C1)C2)N1CCN(c2nc(-c3ccccc3)cs2)CC1	/	1	71*	/
O=C(CCl)Nc1ccc(-c2ccccc2)cc1	-42	4	32	/
SMILES	TROY signal inh	HSP90 inh	TWEAK-Fn14 inh	LGR2 antag
CC1(C)CNc2cc(N)ccc2S1	51*	8	51*	-15
COc1ccc(-n2ncc(Cl)c(Cl)c2=O)cc1	56*	0	98*	106*
N#Cc1c(-c2ccccc2)nc(SCc2cccc(Cl)c2)[nH]c1=O	58*	-4	0	3
COc1cccc(-c2ccc3c(c2)[C@H]2[C@H](CCN2Cc2ccccc2OC)[C@H](CO)N3)c1	/	/	/	-37
Cc1cccc(-c2cc(NC=O)c3ncc(-c4cccc(C(=O)N(C)C)c4)n3c2)c1	5	/	16	-6
O=C(C[C@@H]1CC[C@@H](NS(=O)(=O)c2ccc(F)cc2)[C@@H](CO)O1)N1CCc2ccccc2C1	/	/	/	3
CC(C)c1ccc(/C=C2\SC(=S)N(CCC(=O)N3CCCCC3CCO)C2=O)cc1 (stereo not drawn)	65*	11	87*	-84
COc1ccc(CCNC(=O)COC(=O)C23CC4CC(CC(C4)C2)C3)cc1	3	-5	14	-8
O=[N+]([O-])c1ccc(Nc2ccccc2)c2nonc12	11	0	30	-3
O=C(O)CN1C(=O)/C(=C\c2cn(-c3ccccc3)nc2-c2ccccc2)SC1=S	-6	-3	2	/
O=C(Nc1nc(-c2ccc3c(c2)OCCO3)cs1)c1ccc(S(=O)(=O)N2CCCCC2)cc1	11	5	32	27
O=C1CC(N(CCc2ccccc2)C(=S)Nc2ccccc2)C(=O)N1c1ccc(Br)cc1 (stereo not drawn)	47	-3	79*	30
O=C(C[C@H]1CC[C@@H](NC(=O)C2CC2)[C@@H](CO)O1)NCc1ccncc1	/	/	/	12
CCCC(=O)NC(NC(=S)Nc1ccc(N=Nc2ccccc2)cc1)C(Cl)(Cl)Cl (stereo not drawn)	15	6	76*	/
COc1cc2oc(=O)cc(-c3ccc(-c4ccc(N(C)C)cc4)cc3)c2c(OC)c1OC	71*	/	92*	4
COc1ccccc1Nc1ccc2c(O)cc(S(=O)(=O)O)cc2c1	17	/	79*	-4
COc1c(C(=O)Nc2ccc(Cc3ccncc3)cc2)ccc2ccccc12	57*	2	39	-6
O=c1cc(C(F)(F)F)nc(SCc2cccc3ccccc23)[nH]1	62*	-2	-28	4
Cc1ccccc1OCC1Cc2c(nc(N)c(C#N)c2N)O1 (stereo not drawn)	/	0	58*	/
COC(=O)c1cn(NC(=O)c2cc([N+](=O)[O-])ccc2F)c(=O)c2ccccc12	9	-2	68*	17
Cc1cc(NC(=O)Cn2cc([N+](=O)[O-])cn2)no1	88*	0	-4	1
COc1ccc(C(=O)N2CCN(c3ccccc3OC)CC2)cc1	5	-2	10	-12
CN1C[C@@H]2[C@H](c3ccccc31)[C@H](CO)N2C(=O)C1CCCCC1	/	/	/	9
Cc1cc(C(=O)COC(=O)c2cc(Cl)ccc2N)c(C)n1Cc1ccco1	-14	0	3	-42
CCOc1ccc(/C=C2\SC(=O)N(CCNC(=O)C3COc4ccccc4O3)C2=O)cc1OC (stereo not drawn)	51*	1	40	18
SMILES	TROY signal inh	HSP90 inh	TWEAK-Fn14 inh	LGR2 antag
O=C(NS(=O)(=O)c1ccccc1)c1cccc(Br)c1	-6	3	-8	-5
COc1ccc(N2CCN(c3ncnc4c3cnn4-c3ccc(C)cc3C)CC2)cc1	44	0	68*	5
CC(=O)Oc1c(C)cc(Cl)cc1C(=O)Nc1ccc([N+](=O)[O-])cc1Cl	45	1	88*	-30
Cc1ccnc(Nc2nc(-c3ccc(F)cc3)cs2)c1	59*	13	-20	-114
COc1cc(/C=N/NC(=O)c2cccc([N+](=O)[O-])c2)ccc1OCc1ccccc1	-22	5	-15	-40
O=C1COc2cc(S(=O)(=O)CCC(=O)N3CCCCC3)c(Cl)cc2N1	3	-3	98*	8
